Results filed as inconclusive are left out. Active and inactive are the calls of the source. Rule for the calls, unless noted: active = hit-call score of the fitted dose curve at least 0.9, where 1 is the maximum; inactive = score below 0.9.
Assays:
[1] = read-out: succinate dehydrogenase complex iron sulfur subunit B (SDHB), SDHB (gene 6390); experiment: LTEA_HepaRG_SDHB: Life Technologies and Expression Analysis (LTEA) Assay for succinate dehydrogenase complex iron sulfur subunit B (SDHB) using HepaRG (AID 2283528); details: mRNA level, 48 h; actives raise or lower the signal
In short: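 Readout is SDHB transcript level by qRT-PCR, normalised to three housekeeping genes and fitted bidirectionally against 0.5% DMSO vehicle. Human HepaRG cells were treated for 48 h at up to 100 uM.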

[2] = read-out: Signal transducer and activator of transcription 3 (Homo sapiens) (UniProt P40763); experiment: LTEA_HepaRG_STAT3: Life Technologies and Expression Analysis (LTEA) Assay for Signal transducer and activator of transcription (STAT3) using HepaRG (AID 2283529); details: mRNA level, 48 h; actives raise or lower the signal
In short: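 Differentiated HepaRG cells, serum-free induction medium, dosed 48 h in duplicate, 8 half-log concentrations from 100 uM in 0.5% DMSO. STAT3 mRNA by qRT-PCR, normalised to ACTB, GAPDH, POLR2A; bidirectional fit versus DMSO.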

[3] = read-out: solute carrier (SLCO1B1), SLCO1B1 (gene 10599); experiment: LTEA_HepaRG_SLCO1B1: Life Technologies and Expression Analysis (LTEA) Assay for solute carrier (SLCO1B1) using HepaRG (AID 2283530); details: mRNA level, 48 h; actives raise or lower the signal
In short: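 SLCO1B1 transcript read by qRT-PCR (Fluidigm arrays), normalized to three housekeeping genes, after 48 h chemical exposure of HepaRG cells; bidirectional concentration-response fitting versus 0.5% DMSO baseline. Eight-point half-log series, maximum 100 uM.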

[4] = read-out: sulfotransferase 2A1 (SULT2A1), SULT2A1 (gene 6822); experiment: LTEA_HepaRG_SULT2A1: Life Technologies and Expression Analysis (LTEA) Assay for sulfotransferase 2A1 (SULT2A1) using HepaRG (AID 2283531); details: mRNA level, 48 h; actives raise or lower the signal
In short: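 HepaRG, 48 h chemical exposure, 8-pt half-log curve from 100 uM in 0.5% DMSO, duplicates. Readout: TaqMan qRT-PCR of SULT2A1 mRNA, housekeeping-normalized. Bidirectional fit vs DMSO baseline.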

[5] = read-out: Transforming Growth Factor (TGFA), TGFA (gene 7039); experiment: LTEA_HepaRG_TGFA: Life Technologies and Expression Analysis (LTEA) Assay for Transforming Growth Factor (TGFA) using HepaRG (AID 2283532); details: mRNA level, 48 h; actives raise or lower the signal
In short: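 Differentiated HepaRG cells exposed 48 hours in serum-free induction medium, 0.5% DMSO vehicle, 8-point half-log series from 100 uM, in duplicate. TGFA mRNA by TaqMan qRT-PCR, normalised to ACTB, GAPDH, POLR2A; bidirectional fit versus DMSO.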

[6] = read-out: Transforming Growth Factor (TGFB1), TGFB1 (gene 7040); experiment: LTEA_HepaRG_TGFB1: Life Technologies and Expression Analysis (LTEA) Assay for Transforming Growth Factor (TGFB1) Transporter using HepaRG (AID 2283533); details: mRNA level, 48 h; actives raise or lower the signal
In short: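 qRT-PCR readout of TGFB1 transcript in HepaRG lysates, normalized to three housekeeping genes; gain or loss of signal fitted relative to 0.5% DMSO vehicle. Exposure: 48 h, 8-point curve from 100 uM, duplicate wells.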

TIMP1, TIMP1 (gene 7076) = experiment: LTEA_HepaRG_TIMP1: Life Technologies and Expression Analysis (LTEA) Assay for TIMP1 using HepaRG (AID 2283534); details: mRNA level, 48 h; actives raise or lower the signal;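 note: TaqMan qRT-PCR signal normalized to ACTB GAPDH and POLR2A housekeeping genes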
In short: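 HepaRG, 48 h exposure, 8-pt half-log series from 100 uM in 0.5% DMSO, duplicates; TIMP1 transcript by Fluidigm qRT-PCR, housekeeping-normalized; bidirectional curve fit vs DMSO baseline.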

[7] = read-out: Tumor necrosis factor receptor 1 (TNFRSF1A), TNFRSF1A (gene 7132); experiment: LTEA_HepaRG_TNFRSF1A: Life Technologies and Expression Analysis (LTEA) Assay for Tumor necrosis factor receptor 1 (TNFRSF1A) using HepaRG (AID 2283535); details: mRNA level, 48 h; actives raise or lower the signal
In short: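 HepaRG, 48 h plating then 48 h chemical exposure, serum-free induction media; 8-pt CRC from 100 uM, half-log, 0.5% DMSO vehicle, duplicates. Readout: TaqMan qRT-PCR (Fluidigm), housekeeping-gene normalized; bidirectional fit vs DMSO.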

[8] = read-out: Thyroid Hormone Responsive (THRSP), THRSP (gene 7069); experiment: LTEA_HepaRG_THRSP: Life Technologies and Expression Analysis (LTEA) Assay for Thyroid Hormone Responsive (THRSP) using HepaRG (AID 2283536); details: mRNA level, 48 h; actives raise or lower the signal
In short: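 Differentiated HepaRG cells treated 48 h in serum-free induction medium with 8 half-log concentrations up to 100 uM (0.5% DMSO), duplicates. THRSP mRNA by TaqMan qRT-PCR normalised to ACTB, GAPDH, POLR2A; bidirectional fit versus DMSO.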

[9] = read-out: Cellular tumor antigen p53 (Homo sapiens) (UniProt P04637); experiment: LTEA_HepaRG_TP53: Life Technologies and Expression Analysis (LTEA) Assay for Tumor Protein P53 (TP53) using HepaRG (AID 2283537); details: mRNA level, 48 h; actives raise or lower the signal
In short: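 Read-out is TP53 transcript level by microfluidic qRT-PCR, normalised to three housekeeping genes and fitted bidirectionally against DMSO. Human HepaRG cells received compounds for 48 h, highest concentration 100 uM.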

[10] = read-out: UDP glucuronosyltransferase (UGT1A1), UGT1A1 (gene 54658); experiment: LTEA_HepaRG_UGT1A1: Life Technologies and Expression Analysis (LTEA) Assay for UDP glucuronosyltransferase (UGT1A1) using HepaRG (AID 2283538); details: mRNA level, 48 h; actives raise or lower the signal
In short: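 HepaRG cells, 0.5% DMSO vehicle, 48 h exposure in serum-free induction medium to 8-point half-log series topping at 100 uM, in duplicate. UGT1A1 mRNA by Fluidigm qRT-PCR, normalized to ACTB/GAPDH/POLR2A; bidirectional fit versus DMSO.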

[11] = read-out: UDP glucuronosyltransferase (UGT1A6), UGT1A6 (gene 54578); experiment: LTEA_HepaRG_UGT1A6: Life Technologies and Expression Analysis (LTEA) Assay for UDP glucuronosyltransferase (UGT1A6) using HepaRG (AID 2283539); details: mRNA level, 48 h; actives raise or lower the signal
In short: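 qRT-PCR readout of UGT1A6 mRNA (normalized to ACTB/GAPDH/POLR2A) in differentiated HepaRG cells after 48 h chemical exposure; 8 concentrations, top 100 uM, half-log steps, 0.5% DMSO. Bidirectional curve fit relative to DMSO baseline.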

[12] = read-out: X-box binding protein 1 (XBP1), XBP1 (gene 7494); experiment: LTEA_HepaRG_XBP1: Life Technologies and Expression Analysis (LTEA) Assay for X-box binding protein 1 (XBP1) using HepaRG (AID 2283540); details: mRNA level, 48 h; actives raise or lower the signal
In short: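 HepaRG, 48 h exposure, 8-pt half-log CRC top 100 uM, 0.5% DMSO vehicle, duplicates. Readout: TaqMan qRT-PCR of XBP1 mRNA, housekeeping-normalised (ACTB/GAPDH/POLR2A); bidirectional fit vs DMSO baseline.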

[13] = LTEA_HepaRG_LDH_cytotoxicity: Cytotoxicity Assessment in the Life Technologies and Expression Analysis (LTEA) Assay (AID 2283563; active = hit-call score of the fitted dose curve at least 0.9, where 1 is the maximum)
In short: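 HepaRG (human liver line), 48 h exposure, 8-pt half-log series from 100 uM, 0.5% DMSO vehicle, duplicates. Read-out: LDH in spent medium. Positive-direction fit vs DMSO baseline.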

[14] = TOX21_p53_BLA_p2_viability: Viability Assessment in the Tox21 HCT-116 p53 Agonism Beta-lactamase Assay, Phase 2 (AID 2283591; active = hit-call score of the fitted dose curve at least 0.9, where 1 is the maximum;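 note: compound exposure lasted 16 h at 37 °C; actives lower the ATP signal meaning cytotoxicity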)
In short: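 HCT116 p53-bla cells, 4000/well, dosed after 5 h plating (217-fold dilution of DMSO stocks) and incubated 16 h at 37C. Viability taken as cellular ATP by CellTiter-Glo luminescence after 30 min RT; signal loss marks cytotoxicity.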

[15] = biological target: Cellular tumor antigen p53 (Homo sapiens) (UniProt P04637); experiment: TOX21_p53_BLA_p2_ratio: Tox21 HCT-116 p53 Agonism Beta-lactamase Assay, Ratio, Phase 2 (AID 2283592; active = hit-call score of the fitted dose curve at least 0.9, where 1 is the maximum)
In short: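 In this cell-based reporter format, HCT116 cells were dosed with chemicals delivered from DMSO by 217-fold dilution and incubated 16 h at 37C. Emission at 460 and 530 nm after 2 h CCF4-AM loading provided the ratio, fitted upward versus DMSO.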

[16] = TOX21_p53_BLA_p3_viability: Viability Assessment in the Tox21 HCT-116 p53 Agonism Beta-lactamase Assay, Phase 3 (AID 2283593; active = hit-call score of the fitted dose curve at least 0.9, where 1 is the maximum;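 note: cells exposed to compound for 16 h before reading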)
In short: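 HCT116 cells, 4000/well, dosed 5 h after plating by pin transfer (217-fold dilution from DMSO stock) and incubated 16 h at 37C, 5% CO2. Viability read as ATP luminescence with CellTiter-Glo after 30 min at room temperature.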

[17] = biological target: Cellular tumor antigen p53 (Homo sapiens) (UniProt P04637); experiment: TOX21_p53_BLA_p3_ratio: Tox21 HCT-116 p53 Agonism Beta-lactamase Assay, Ratio, Phase 3 (AID 2283596; active = hit-call score of the fitted dose curve at least 0.9, where 1 is the maximum)
In short: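 HCT116 p53-bla cells (4000/well) given compound in DMSO (217-fold dilution) after 5 h, incubated 16 h at 37C. CCF4-AM substrate 2 h at room temperature; 460/530 nm emission ratio, gain fitted against DMSO.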

[18] = TOX21_p53_BLA_p4_viability: Viability Assessment in the Tox21 HCT-116 p53 Agonism Beta-lactamase Assay, Phase 4 (AID 2283597; active = hit-call score of the fitted dose curve at least 0.9, where 1 is the maximum;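 note: hits lower the luminescence signal meaning cytotoxicity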)
In short: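 We seeded HCT116 p53 reporter cells at 4000/well and waited 5 h. We then added compounds in DMSO at a 217-fold dilution and incubated for 16 h. Viability was read as CellTiter-Glo luminescence after 30 min at RT.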

[19] = ATG_XTT_Cytotoxicity: Cytotoxicity Assessment in the Attagene TRANS-FACTORIAL HepG2 Assay (AID 2283584; active = hit-call score of the fitted dose curve at least 0.9, where 1 is the maximum)
In short: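 XTT readout of cell number in transfected HepG2 cells, 24 h post-dosing; DMSO serves as negative control and baseline, with activity taken as loss of viability signal.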

Measured: outcome

Cellular tumor antigen p53 (Homo sapiens), sequence (P04637 whole entry, looked up): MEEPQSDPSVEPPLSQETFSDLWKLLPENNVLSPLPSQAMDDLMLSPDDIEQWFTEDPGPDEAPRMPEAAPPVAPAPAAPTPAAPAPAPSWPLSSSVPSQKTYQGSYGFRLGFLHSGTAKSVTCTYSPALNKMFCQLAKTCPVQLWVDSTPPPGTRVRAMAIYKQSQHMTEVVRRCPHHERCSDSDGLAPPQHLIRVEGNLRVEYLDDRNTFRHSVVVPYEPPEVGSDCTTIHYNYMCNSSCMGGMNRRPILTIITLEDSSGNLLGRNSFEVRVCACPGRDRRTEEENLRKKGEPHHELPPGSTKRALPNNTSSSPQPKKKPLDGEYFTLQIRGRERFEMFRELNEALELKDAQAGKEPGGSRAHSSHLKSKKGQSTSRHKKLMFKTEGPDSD
Signal transducer and activator of transcription 3 (Homo sapiens), sequence (P40763 whole entry, looked up): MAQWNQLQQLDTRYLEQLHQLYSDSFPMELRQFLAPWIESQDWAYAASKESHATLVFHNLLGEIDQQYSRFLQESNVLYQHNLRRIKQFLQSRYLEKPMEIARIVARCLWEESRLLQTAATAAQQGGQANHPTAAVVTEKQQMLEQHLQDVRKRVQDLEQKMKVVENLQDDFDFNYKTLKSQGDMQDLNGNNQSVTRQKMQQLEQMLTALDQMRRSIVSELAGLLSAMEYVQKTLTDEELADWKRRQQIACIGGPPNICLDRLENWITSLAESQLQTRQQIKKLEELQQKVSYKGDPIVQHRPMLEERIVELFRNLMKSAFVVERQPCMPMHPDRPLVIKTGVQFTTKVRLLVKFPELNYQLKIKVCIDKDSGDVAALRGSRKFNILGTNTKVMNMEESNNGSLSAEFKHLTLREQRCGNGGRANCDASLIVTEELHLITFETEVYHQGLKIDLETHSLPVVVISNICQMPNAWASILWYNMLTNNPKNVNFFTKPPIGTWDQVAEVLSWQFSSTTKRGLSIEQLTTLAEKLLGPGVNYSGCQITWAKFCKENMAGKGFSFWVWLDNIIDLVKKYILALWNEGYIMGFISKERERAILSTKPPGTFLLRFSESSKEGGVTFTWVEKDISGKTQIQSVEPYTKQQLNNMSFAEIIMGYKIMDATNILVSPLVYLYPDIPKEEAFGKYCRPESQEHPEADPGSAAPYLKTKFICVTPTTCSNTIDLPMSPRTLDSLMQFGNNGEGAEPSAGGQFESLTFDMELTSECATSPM

Nc1ccc(-c2ccc(N)cc2)cc1
not listed: [19]
inactive: all other assays above

CCCCCCCCOC(=O)c1ccccc1C(=O)OCCCCCCCC
not listed: [1] | [18]
inactive: all other assays above

Clc1ccc(Cl)cc1
not listed: [1]
inactive: all other assays above

Nn1cnnc1
not listed: [1]
inactive: all other assays above

— PubChem BioAssay (EPA / NIEHS)
